Screening data (PubChem BioAssay)
Shown are actives, neighbours in structure and some others; about 4% of the full set was active somewhere.
HIF-2a block: blocks HIF-2a reporter activity. 786-0 RCC cells HIF-2a reporter, luciferase luminescence, overnight. inhibition, % at 18.8 µM. 360,000 compounds, 0.72% hits. AID 624352;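 active means inhibition of the luminescence signal of 40% or more relative to plate controls, in a single-dose primary screen at 18.75 µM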
TROY signal inh: blocks TROY-dependent signaling in reporter cells; 360,000 compounds, 0.98% hits; Q293 LMP1-TROYcd NF-kB luciferase reporter, 4 h; inhibition, % at 10 µM;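 active means compounds whose plate-normalised and pattern-corrected inhibition of the luciferase reporter signal at the single screening dose is 50% or more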
KKLEB tox: CF airway cell cytotoxicity counter-screen; AID 602141; 360,000 compounds, 0.36% hits; activity change (cytotoxicity), % at 5 µM; KKLEB CF airway cells viability, ATPlite luminescence, overnight; hits give low values; cells stimulated with P. aeruginosa culture filtrate;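 active means corrected activity change at or below -50% at 5 µM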
TWEAK-Fn14 inh: TWEAK-Fn14 signaling inhibition | TWEAK-stimulated Fn14 reporter cells, luciferase luminescence, 8 h | inhibition, % at 10 µM | 360,000 compounds, 2% hits; in the data active means inhibition above about 50%
Peg3 promoter: reduces Peg3 promoter-driven luciferase expression in HeLa; HeLa PEG-Prom luciferase reporter, luminescence, overnight; inhibition, % at 20 µM; 360,000 compounds, 1.7% hits;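 active means inhibition of at least 50% at 20 µM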
CF NFkB inh: cystic fibrosis NF-kB activation inhibition. KKLEB NF-kB-GFP reporter, PAF-induced, GFP fluorescence overnight. 360,000 compounds, 0.86% hits. inhibition, % at 5 µM;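 active means at least 50% inhibition at 5 µM, scaled per plate between neutral and stimulator controls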;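 further: PAF is a Pseudomonas aeruginosa culture filtrate used as stimulus; plate controls were PAF-stimulated DMSO wells for no effect and unstimulated DMSO wells for full effect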
Mdm2 MdmX conf: confirmation of inhibitors of human Mdm2/MdmX interaction, set 2; shares compounds with HIF-2a block; SaOS-2 split-luciferase Mdm2/MdmX complementation, luminescence; inhibition, % at 8 µM; 740 compounds, 99% hits; AID 504601;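 active means mean inhibition of the luminescence signal across two replicates at or above 26 percent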
HIF-2a inh conf: HIF-2a inhibition, single concentration confirmation. 1,800 compounds, 56% hits. 786-0 RCC cells, HIF-2a luciferase reporter luminescence, overnight. inhibition, % at 18.8 µM. shares compounds with HIF-2a block;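 active means mean inhibition across four replicates of at least 40 percent at the single tested concentration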
HIF-1a counter: HIF-1a inhibition counter-screen for HIF-2a hits | inhibition, % at 18.8 µM | 1,800 compounds, 72% hits | MiaPaCa-2 HIF-1a luciferase reporter, desferoxamine, overnight | AID 651589 | shares compounds with HIF-2a block;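 active means mean inhibition of the reporter signal across four replicates at the single tested dose of 50% or more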
* = called active by the depositor; / = not tested or not shown.

SMILES | HIF-2a block | TROY signal inh | KKLEB tox | TWEAK-Fn14 inh | Peg3 promoter | CF NFkB inh | HIF-2a inh conf | HIF-1a counter | others
COc1ccc(CS(=O)(=O)/C(Cl)=C(/Cl)C(=O)Nc2ccc(OC)nc2)cc1 | 93* | 80* | -86* | 99* | 104* | 88* | / | / | Mdm2 MdmX conf=103*
COC(=O)COc1ccc(/C=N/NC(=O)CN(c2ccccc2OC)S(=O)(=O)c2ccccc2)cc1 | 57* | -12 | 0 | 0 | 18 | 20 | 74* | 57*
CC(C)(C)c1ccc(C(=O)Nc2sc3c(c2C(=O)O)CCC3)cc1 | 96* | 62* | 3 | 88* | 24 | -8 | 96* | 75*
COc1ccc(CCNC(=O)c2cc3c(=O)n4cccc(C)c4nc3n(Cc3ccco3)c2=N)cc1OC | 60* | 10 | -8 | 87* | -3 | 14 | -4 | 41 | Mdm2 MdmX conf=17
COc1ccc(/C=C/C(=O)c2cc(F)ccc2OC(=O)c2ccccc2)cc1OC | 44* | 25 | -20 | -62 | 15 | 53* | 36 | 21
CS(=O)(=O)c1ncc(Cl)c(C(=O)Nc2ccc3ccccc3c2)n1 | 95* | 65* | -100* | 82* | 106* | 89* | 97* | 91*
O=c1[nH]c(/C=C\c2ccc(O)c(Cl)c2)nc(O)c1[N+](=O)[O-] | 14 | 1 | 0 | 5 | -10 | 8 | / | /
CCOC(=O)NC(=O)COC(=O)CCCSc1nc2ccccc2s1 | 59* | 27 | 7 | 54* | 5 | -1 | 76* | 44
C=CCN1C=C/C(=C\C=C(C#N)C#N)c2ccccc21 | -36 | -4 | 11 | 19 | 11 | -75 | / | /
Cc1cc(C)n(-c2nc(SCC(=O)O)c3c4c(sc3n2)COC(C)(C)C4)n1 | 9 | -1 | 2 | -5 | 21 | -4 | / | /
O=C(Oc1ccccc1F)C1CCN(C(=O)c2ccc(F)cc2)CC1 | 6 | 14 | -3 | 6 | 19 | 11 | / | /
COc1cc2nc(N3CCN(c4cc(C)ccc4C)CC3)nc(N)c2cc1OC | 39* | 42 | -47 | -296 | 102* | 3 | -9 | 102* | Mdm2 MdmX conf=103*
CC(C)(C)c1ccc(-c2noc(CCC(=O)Nc3cccnc3)n2)cc1 | 92* | 58* | -6 | 36 | -202 | -11 | 96* | -4
COc1ccc(-c2ccc(CN3C(CC(C)C)C(=O)N(Cc4cn(Cc5ccco5)nn4)CCS3(=O)=O)cc2)cc1OC (stereo not drawn) | 10 | -5 | 2 | 23 | -6 | 31 | / | /
Cc1ccc(-c2nnc(SCC(=O)NNC(=O)COc3ccccc3C)n2C)cc1 | 3 | -4 | 7 | -2 | 7 | 8 | / | /
Cc1cccc(C)c1NC(=O)C1(C)CN(S(C)(=O)=O)CC(=O)N1CCOc1ccccc1 (stereo not drawn) | 9 | / | / | / | / | / | / | /
O=C(Nc1ccc(F)cc1)Nc1cc(OCC(F)(F)F)cc(OCC(F)(F)F)c1 | 13 | 53* | -35 | 54* | 41 | 46 | / | / | Mdm2 MdmX conf=93*
COc1ccc(CC(=O)NC2CCN(CC(=O)N3CCCc4ccccc43)CC2)cc1OC | 7 | -10 | -1 | -3 | 35 | -13 | / | /
O=C(Nc1ccc(N2CCOCC2)c(S(=O)(=O)Nc2ccccc2Cl)c1)c1ccc(F)cc1 | 35 | 9 | 8 | -9 | 36 | -17 | / | /
CCc1ccc2c(c1)/C(=C/C(=O)c1cccs1)C(=O)N2 | 75* | 15 | -24 | -2 | -24 | 24 | 61* | 103*
C#CCOCCOCCOCCNc1nc(N2CCN(C(=O)C([C@@H](C)O)n3cc([C@@H](N)CCCCN)nn3)CC2)nc(N2CCN(C(=O)[C@H](CCC(=O)O)n3cc([C@@H](N)CCCCN)nn3)CC2)n1 (stereo partly drawn) | 15 | 0 | -9 | 5 | -2 | 17 | / | /
CC(=O)N[C@H]1[C@H](OCc2ccccc2F)O[C@H](COC(C)=O)[C@@H](OC(C)=O)[C@@H]1OC(C)=O | 10 | -4 | -3 | -7 | 7 | 17 | / | /
O=C1c2ccccc2C(=O)c2c1cccc2N(CCO)CCO | -49 | -30 | -4 | 2 | -14 | -12 | / | /
Cc1cc(C(C)(C)CC(C)(C)C)ccc1OCCOCC[N+](C)(C)Cc1ccccc1 | -11 | 42 | -22 | 37 | 102* | 63* | / | / | Mdm2 MdmX conf=103*
